Screens: PubChem BioAssay, National Center for Advancing Translational Sciences (NCATS)
HCV inhibitor: qHTS Assay for Inhibitors of Hepatitis C Virus (HCV) | Huh7.5.1 HCVcc-Cre infection, luciferase reporter, 44 h | Potency, µM (series often up to 41.8 µM), for the others: at the highest dose activity change, negative = inhibition, hits mostly inhibitors | 340,000 tested, 3.4% active | AID 651820, 2012; further: potency means the concentration at half of the fitted maximal effect
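Cells (1,000/well) were plated 4 h before compound, then infected with HCVcc-Cre virus (~0.5 moi). After 44 h further culture, infection was read as luciferase luminescence following a 15 min substrate incubation at room temperature.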
AmpC inh detg: qHTS Inhibitors of AmpC Beta-Lactamase (assay with detergent); AmpC hydrolysis of nitrocefin, absorbance 480 nm, 0.01% Triton; Potency, µM (doses to about 114 µM), for the others: at the top dose activity change, negative = inhibition, most hits filed as inhibitors; 370,000 tested, 0.041% active; AID 485294, 2010;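 further: potency means the concentration at half of the fitted maximal effect; 0% = no-compound wells and -100% = no-enzyme wells; nearly all actives have a fitted effect of over 25% in size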
Target sequence (P00811 whole entry, looked up): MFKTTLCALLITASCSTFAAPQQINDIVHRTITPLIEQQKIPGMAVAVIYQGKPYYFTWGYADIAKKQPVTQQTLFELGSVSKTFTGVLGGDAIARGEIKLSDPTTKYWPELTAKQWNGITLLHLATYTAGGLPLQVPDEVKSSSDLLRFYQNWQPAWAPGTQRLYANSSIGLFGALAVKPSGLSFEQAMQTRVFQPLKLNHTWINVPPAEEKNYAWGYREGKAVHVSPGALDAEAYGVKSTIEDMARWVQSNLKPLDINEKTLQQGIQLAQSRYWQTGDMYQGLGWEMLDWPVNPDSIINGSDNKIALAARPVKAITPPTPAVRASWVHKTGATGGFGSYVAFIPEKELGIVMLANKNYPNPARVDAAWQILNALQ
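20 mM phosphate pH 7.0 + 0.01% (detergent screen) or 0.0001% Triton X-100; 5.3 nM AmpC reagent; cpd preinc 15 min RT; nitrocefin (800 uM stock) to start; A480 q20 s × 4 min; Activity was normalised to no-enzyme and no-compound control wells.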
AmpC no deterg: qHTS Inhibitors of AmpC Beta-Lactamase (assay without detergent). P00811. AmpC nitrocefin hydrolysis, absorbance 480 nm, 0.0001% Triton. Potency, µM (top dose mostly 57.1 µM), for inactives: at the highest dose activity change, negative = inhibition, hits mostly inhibitors. 330,000 tested, 0.52% active. AID 485341, 2010;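 further: potency means the concentration at half of the fitted maximal effect; plate controls were no compound for no effect and no enzyme for full effect; nearly all actives have a fitted effect of over 20% in size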
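20 mM phosphate pH 7.0 + 0.01% (detergent screen) or 0.0001% Triton X-100; 5.3 nM AmpC reagent; cpd preinc 15 min RT; nitrocefin (800 uM stock) to start; A480 q20 s × 4 min; Activity was normalised to no-enzyme and no-compound control wells.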
HCMV inh: qHTS Assay for inhibitors of the human cytomegalovirus (HCMV); activity change, negative = inhibition, % at 57.5 µM; 410,000 tested, 4.5% active; HFF cells, HCMV-luciferase reporter, 72 h; active compounds read low; in the data active means activity change below about -60%; inconclusive means no clear call, values can overlap the other calls; inactive means above about -39%
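Two compound doses tested in HFFs infected with HCMV-luciferase, MOI 1 PFU/cell, 72 h at 37C. Lysate luminescence read with OneGlo; data normalized against buffer-only and 10uM Salinomycin inhibitor controls.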
FMDV inh: High Throughput Screening for Foot and Mouth Disease Virus Antivirals; FMDV antiviral cell-based qHTS; Potency, µM (highest dose often 57.9 µM), for inactives: at the top dose activity change, negative = inhibition, actives largely listed as inhibitors; 410,000 tested, 1.2% active; calls by dose curve; tested in HEK293T cells; further: read-out not given here; potency means the concentration at half of the fitted maximal effect; nearly all actives have a fitted effect of over 45% in size
* hit, by the source's call; ! = a repeat was not active. Most compounds without a hit are left out; they make up all but 7.3% or so of the library. Unless noted, the call rests on the fitted dose curve; in most records, active means well fitted curve in the direction sought with a large enough effect; inconclusive means small, poorly fitted or top-dose-only effect, or another doubt; inactive means no such curve, though single readings can be large; an effect the other way counts as inactive or inconclusive. Unless noted, on the % scale 0 is the no-effect control and ±100 the full control effect.

What do the screens show for `COc1cc(CC(=O)Nc2nc(-c3ccccc3)c(C(C)=O)s2)cc(OC)c1OC`?
HCV inhibitor: 12.6µM*; AmpC inh detg: 6.6%; AmpC no deterg: 24.3%; HCMV inh: -21.3; FMDV inh: -25.6%

What do the screens show for `CC1CN(CC(=O)NCCC2COc3ccccc3O2)Cc2cc(Cl)ccc2O1` (stereo unspecified)?
FMDV inh: -5.2%

How did CCC(C(=O)Nc1cc(F)ccc1F)n1nc(C)c2c(C)n(-c3ccc(C)cc3)nc2c1=O (stereo unspecified) do in these assays?
HCV inhibitor: 8.91µM*; AmpC inh detg: -4.2%; AmpC no deterg: 1.0%; HCMV inh: -95.3*; FMDV inh: inconclusive

How did O=C1Nc2cccnc2N(C(=O)CCl)c2ccccc21 do in these assays?
HCV inhibitor: 15.8µM*; AmpC inh detg: -5.6%; AmpC no deterg: -3.4%; HCMV inh: inconclusive; FMDV inh: inconclusive

Results for CCCCC(=O)NC(c1ccco1)c1c(O)ccc2ccccc12 (stereo unspecified) ?
HCV inhibitor: -16.8%; AmpC inh detg: -9.4%; AmpC no deterg: -28.1%; HCMV inh: 24.9; FMDV inh: -13.2%

How did COc1ccc(-c2cn3cccnc3n2)cc1NC(=O)c1ccc(Br)o1 do in these assays?
HCV inhibitor: 11.2µM*; AmpC inh detg: 0.9%; AmpC no deterg: 112.6%; HCMV inh: -21.0; FMDV inh: -5.2%

How did COc1ccc(CNC(=O)C[C@H]2C[C@H](C(=O)N3CCCCC3)[C@@]3(C)c4[nH]c5ccc(Cl)cc5c4CCN3C2=O)cc1OC do in these assays?
HCV inhibitor: 14.1µM*; AmpC no deterg: 262.2%; HCMV inh: -24.3; FMDV inh: -28.0%

Results for COc1cc(C=O)ccc1OCCCOc1ccccc1[N+](=O)[O-] ?
HCV inhibitor: inconclusive; AmpC inh detg: -14.8%; AmpC no deterg: -4.9%; HCMV inh: 81.8; FMDV inh: 29.5%

What do the screens show for `CC(C)Sc1nc2c(c(=O)n(C)c(=O)n2C)n1Cc1ccc(Cl)cc1`?
HCV inhibitor: 10µM*; AmpC inh detg: -1.1%; AmpC no deterg: -7.1%; HCMV inh: -35.0; FMDV inh: inconclusive

Results for CC1=C(C(=O)N(C)C)CC(CC(=O)NC2CCCC2)C(=O)N1CCC1=CCCCC1 (stereo unspecified) ?
HCMV inh: 51.4; FMDV inh: 69.9%

What do the screens show for `CCCOc1ccc(-c2nn(-c3ccccc3)cc2C2NC(=O)NC(C)=C2C(=O)OC(C)C)cc1` (stereo unspecified)?
AmpC inh detg: -3.3%; HCMV inh: -34.7; FMDV inh: -9.8%

What do the screens show for `COCCCNC(=O)C[C@@H]1C[C@@]2(C(=O)OC)CCCCC=C2N(Cc2ccc(Cl)cc2Cl)C1=O`?
HCMV inh: 5.4; FMDV inh: -14.4%

How did CCOc1ccc(S(=O)(=O)Nc2cccc(-c3ccc(OCC)nn3)c2)cc1 do in these assays?
AmpC inh detg: -4.2%; HCMV inh: inconclusive; FMDV inh: -21.3%

What do the screens show for `COc1ccc(-c2cc3cc(OC)c(OC)cc3c(C)n2)cc1`?
HCV inhibitor: 14.1µM*; AmpC inh detg: inconclusive; AmpC no deterg: 132.5%; HCMV inh: 13.7; FMDV inh: 30.4%

Results for COc1ccc([C@@H]2[C@@H](C(=O)N3CCCC3)CC(=O)N2C(=O)c2ccccc2)cc1 ?
HCMV inh: -16.7

How did COc1ccccc1N1CCN(c2nc3ccccc3n3cnnc23)CC1 do in these assays?
AmpC inh detg: -2.2%; HCMV inh: -16.5; FMDV inh: -8.9%

What do the screens show for `Cc1ccc(NS(=O)(=O)c2ccc3c(c2)CC(=O)N3)cc1F`?
HCV inhibitor: 17.8%; AmpC inh detg: inconclusive; AmpC no deterg: -56.0%; HCMV inh: -62.4*; FMDV inh: 43.6%

Results for Cc1cc2nc(C3CCN(Cc4nnnn4Cc4cccs4)CC3)[nH]c2cc1C ?
HCV inhibitor: 11.2µM*; AmpC inh detg: -11.0%; AmpC no deterg: 0.4%; HCMV inh: 18.7; FMDV inh: -4.1%

How did COc1ccc(/C=C/c2nc(S(=O)(=O)c3ccccc3)c(N(C)C)o2)cc1 do in these assays?
HCV inhibitor: 22.4µM*; AmpC inh detg: 4.4%; AmpC no deterg: -4.8%; HCMV inh: -9.5; FMDV inh: -16.5%

Results for O=C(OCCOc1ccc(Cl)cc1)c1cc(S(=O)(=O)N2CCCCC2)ccc1N1CCOCC1 ?
HCV inhibitor: 3.55µM*; HCMV inh: inconclusive; FMDV inh: inconclusive

Results for Cc1nc(NCc2ccccn2)c2c3c(sc2n1)CCCC3 ?
HCV inhibitor: 22.4µM*; AmpC inh detg: -4.7%; AmpC no deterg: 182.5%; HCMV inh: -17.4; FMDV inh: inconclusive

How did N#CCSc1nnc(COc2cccc3ccccc23)n1-c1cccc(Cl)c1 do in these assays?
HCV inhibitor: inconclusive; AmpC inh detg: -16.1%; AmpC no deterg: 80.3%; HCMV inh: -19.9; FMDV inh: inconclusive

How did CCN(CC)C1Oc2cc3c(cc2C(c2cccc(OC)c2O)C1C)OCO3 (stereo unspecified) do in these assays?
HCV inhibitor: -17.2%; HCMV inh: -8.7; FMDV inh: -15.3%

How did Cc1ccc(Nc2nc(C(N)=O)c(NC(=O)c3ccccc3Br)s2)cc1 do in these assays?
AmpC inh detg: 3.4%; HCMV inh: 66.1; FMDV inh: 4.7%

What do the screens show for `COc1cccc(NC(=O)Nc2cc(-c3cn4cccnc4n3)ccc2C)c1`?
AmpC inh detg: -1.0%; HCMV inh: 6.5; FMDV inh: 14.5%

How did CCOCc1c(C(=O)Nc2ccccc2N2CCN(C)CC2)oc2ccccc12 do in these assays?
HCV inhibitor: 11.2µM*; AmpC inh detg: -13.7%; AmpC no deterg: 173.1%; HCMV inh: 12.4; FMDV inh: -23.8%

What do the screens show for `COC(=O)c1[nH]c2ccccc2c1NC(=O)CN1CCN(c2cccc(OC)c2)C(C)C1` (stereo unspecified)?
HCV inhibitor: inconclusive; AmpC inh detg: 0.2%; AmpC no deterg: 42.5%; HCMV inh: -103.5*; FMDV inh: inconclusive

How did CCC(=O)N1CCc2cc(Br)cc(S(=O)(=O)Nc3ccccc3C(=O)OC)c21 do in these assays?
AmpC inh detg: 6.4%; HCMV inh: 5.6; FMDV inh: 31.5%
